The panel holds about 83,000 compounds, 20% with a hit somewhere; the sample as a whole holds those more often.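 Activity criterion: percent growth below 10, measured after cells in 96-well plates were exposed to a single compound concentration for 48 hours.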 Calls of active or inactive are those of the source.

This test deals with SK-OV-3 ovarian. Briefly: NCI-60 one-dose screen, 48 h (100 = growth as untreated, 0 = no growth, -100 = all killed). To be noted: 10 µM unless noted. The protocol: Growth inhibition of the SK-OV-3 human tumor cell line is measured as a screen for anti-cancer activity. Cells are grown in 96 well plates and exposed to the test compound for 48 hours. Compounds are tested at a single concentration, which is 10^-5 M for most compounds. The reported endpoint is percent growth (GI% or GIPRCNT), where numbers from 0 - 100% represent growth inhibition, and numbers from -100% - 0 represent cell death. For example, a value of 40 represents 60% growth inhibition. A value of 0 means no net growth occurred over the course of the experiment. A value of -40 indicates 40% of cells at the beginning of the experiment died by the end of the experiment. A value of -100 means all cells are dead at the end of the experiment.
NCI-60 Human Tumor Cell Lines Screen was performed using the standard one-dose NCI protocol, which is described in more detail at https://dtp.cancer.gov/discovery_development/nci-60/default.htm.
Compounds with GIPRCNT values below 10 were considered active. Activity score was based on GIPRCNT using the following formula: […]
Score is 0 for GIPRCNT values of 100 or above, 50 for GIPRCNT values of 0, and 100 for GIPRCNT values of -100.
For `NS(=O)(=O)c1ccc(-n2nc(-c3ccc(Cl)cc3)ccc2=O)cc1`, the growth is 93.8% (inactive).
Regarding `CCc1c(C)c2cc3c(c(C)c2oc1=O)OCC(=O)N3`, the growth is 78.6% (inactive).
Consider `O=C1OC(N(Cc2ccc(Cl)cc2)c2ccccc2)c2ccccc21` (stereo not given), for which the growth was 97.2% (inactive).
In the case of `COc1ccc(/C(=C/c2cc(OC)c(OC)c(OC)c2)[N+](=O)[O-])cc1` it was 91% (inactive); in that of `CN(C)c1ccc(/C=N/n2c(-c3cc(F)c(Cl)cc3Cl)nn(CN3CCOCC3)c2=S)cc1`, 101% (inactive).
In the case of `Fc1ccc(/C=N/n2c(-c3cc(Cl)cc(Cl)c3Cl)nn(CNc3ccc(Cl)nn3)c2=S)cc1` it was 90.2% (inactive); in that of `O=C(NCCNc1nccc(-c2c(-c3cccc(O)c3)nc3sccn23)n1)c1ccccc1O`, 60.5% (inactive).
With `O=C(Nc1cccc(-n2ccc3c(NC(=O)c4ccccc4)nccc32)c1)c1cccc(C(F)(F)F)c1`, the growth is 12.1% (inactive).
In the case of `COc1cc(NC(=O)c2cc(OC)c3ccn(C)c3c2)cc2c1C[C@]1(C)CC[C@@H](O)C(C)(C)[C@H]1O2` it was 53% (inactive); in that of `CC(C)(C)C(=O)Nc1nc2c(s1)CCc1ccn(S(=O)(=O)c3ccccc3)c1-2`, 96.1% (inactive).
With `Cc1c(Cl)ccc2c(C(=O)Cl)cc(-c3ccccc3)nc12` the figure was 99.4% (inactive); with `Cn1c(I)c(C#C[Si](C)(C)C)c(=O)[nH]c1=O`, 110% (inactive).
Regarding `COc1cc2nc(C(=O)N3CCCCC3)cc(Nc3ccccc3)c2cc1OC`, the growth is 108% (inactive).
Consider `Cc1ccc[n+](CC(=O)c2cccc3ccccc23)c1`, for which the growth was 96.9% (inactive).
With `CN1CCN(C(=O)/C=C/c2ccc([N+](=O)[O-])o2)CC1` the figure was 100% (inactive); with `CCc1c(C)c2cc(-n3c(-c4ccc(OC)cc4)csc3=N)c(O)c(C)c2oc1=O`, 43.8% (inactive).
In the case of `CCCCN(CCCC)c1ccc(C(=N)c2ccc(N(C)C)cc2)cc1` it was -7.53% (active).
With `C=CC(C)(O)CCC1C(=C)CCC2C(C)(C)CCCC12C` (stereo not given) the figure was 94.1% (inactive); with `O=c1cc(Cl)[nH]c(=O)[nH]1`, 85.2% (inactive); with `COc1ccc(NC(=O)Nc2ccc(-c3ccc(OC)c(OC)c3)nc2C)cc1`, 74.8% (inactive).
With `Nc1c(C(=O)O)[nH]c(=O)[nH]c1=O`, the growth was 102% (inactive).
As to `C#C[C@H](O)/C=C/CCCCCCC#C[C@H](O)CC[C@@H](O)C#CCCCCCC/C=C/[C@@H](O)C#C`, the growth is 105% (inactive).
As to `CCN(CC)C(=O)C1CCN(C(=O)c2ccccc2)CC1`, the growth was 102% (inactive).
In the case of `CCCCNC(=O)Oc1ccc(/C(=C(/CC)Cc2ccccc2)c2ccc(OCCCN(C)C)cc2)cc1` it was 97.6% (inactive); in that of `C=C1C(=O)O[C@H]2[C@H]1CC/C(CNC(=O)/C1=C/CC[C@@]3(C)O[C@H]3[C@H]3OC(=O)C(=C)[C@@H]3CC1)=C\CC[C@@]1(C)O[C@@H]21`, 89.8% (inactive); in that of `COc1ccc(/C=C/C(=O)c2ccc(NC(=O)CSc3nnc(-c4cc(OC)c(OC)c(OC)c4)o3)cc2)cc1`, 85.2% (inactive).
With `Cc1ccc2oc(=O)cc(C3C(C#N)=C(N)Oc4c3ccc3ccccc43)c2c1` (stereo not given) the figure was 88.1% (inactive); with `FC(F)(F)c1cccc([Si](F)(c2cccc(C(F)(F)F)c2)c2cccc(C(F)(F)F)c2)c1`, 99% (inactive); with `CCOC(=O)NNc1nncc2ccccc12`, 101% (inactive).
With `O=[N+]([O-])c1ccc(NS(=O)(=O)c2cc(Cl)ccc2Cl)c2ccccc12` the figure was 59.6% (inactive); with `OCCOCC(F)(F)F`, 113% (inactive); with `O=C(O)c1ccc(-c2nn(-c3ccc(C(=O)O)cc3)cc2/C=N/Nc2c(F)c(F)cc(F)c2F)cc1`, 97.9% (inactive).
As for `O=C1C(Cl)=C(Nc2ccccc2)C(=O)C(Cl)=C1Nc1ccccc1`, the growth is 108% (inactive).
Regarding `Fc1cccc(F)c1C#Cc1ccc2cccnc2c1`, the growth is 95.7% (inactive).
With `COc1cccc(-c2nc3sccn3c2-c2ccnc(NCCNC(=O)Nc3cccc(C(F)(F)F)c3)n2)c1` the figure was 78.6% (inactive); with `CN(C)CCNc1nc2ccccc2c2c(=O)c3ccccc3sc12`, 31.5% (inactive); with `Cc1cccc(NC(=O)CCc2ccc(N3C(N)=NC(N)=NC3(C)C)cc2)c1`, 60.3% (inactive).
In the case of `O=C1c2ccccc2OC=C(c2ccccc2)N1CCCCNc1ccc(F)cc1` it was 67.9% (inactive); in that of `O=[N+]([O-])c1cccc(C(c2ccccc2)c2ccccc2)c1`, 95.6% (inactive); in that of `NC(CCCC(N)C(=O)c1ccccc1)C(=O)O` (stereo not given), 93% (inactive).
